Test results: the supplement of paper PMC6089552
About 300 (9.4%) of roughly 3,200 compounds showed activity. The sample as a whole holds a higher share of actives than the screen did.

Tested on: A673/TR/shEF
Assay: cell viability (LOESS-normalised, relative to median of negative controls) (log2 ratio); higher = more viable cells (less compound effect), active = hit call of the paper (over 3 MAD below the median)
Settings: treatment time: 72 h
Outline: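 Viability of A673/TR/shEF Ewing sarcoma cells was determined by CellTiter-Glo luminescence. The cells, at 1,500 per well in 384-well plates, were grown with or without doxycycline from 24 h before compound addition to switch on EWS-FLI1 shRNA knockdown, then exposed for three days to library compounds at two or more concentrations or to DMSO controls. Signals were LOESS-corrected plate by plate, normalised to the negative-control median and log2-transformed.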

[1] = 0.103 µM, library screen: screen3, EWS-FLI1 expression: high (no doxycycline)
[2] = 0.103 µM, library screen: screen3, EWS-FLI1 expression: low (doxycycline-induced shRNA knockdown)
[3] = 0.308 µM, library screen: screen3, EWS-FLI1 expression: high (no doxycycline)
[4] = 0.308 µM, library screen: screen3, EWS-FLI1 expression: low (doxycycline-induced shRNA knockdown)
[5] = 0.926 µM, library screen: screen3, EWS-FLI1 expression: high (no doxycycline)
[6] = 0.926 µM, library screen: screen3, EWS-FLI1 expression: low (doxycycline-induced shRNA knockdown)
[7] = 2.8 µM, library screen: screen3, EWS-FLI1 expression: high (no doxycycline)
[8] = 2.8 µM, library screen: screen3, EWS-FLI1 expression: low (doxycycline-induced shRNA knockdown)
[9] = 8.3 µM, library screen: screen3, EWS-FLI1 expression: high (no doxycycline)
[10] = 8.3 µM, library screen: screen3, EWS-FLI1 expression: low (doxycycline-induced shRNA knockdown)
[11] = 25 µM, library screen: screen3, EWS-FLI1 expression: high (no doxycycline)
[12] = 25 µM, library screen: screen3, EWS-FLI1 expression: low (doxycycline-induced shRNA knockdown)
[13] = 0.25 µM, library screen: screen1, EWS-FLI1 expression: high (no doxycycline)
[14] = 0.25 µM, library screen: screen1, EWS-FLI1 expression: low (doxycycline-induced shRNA knockdown)
[15] = 2.5 µM, library screen: screen1, EWS-FLI1 expression: high (no doxycycline)
[16] = 2.5 µM, library screen: screen1, EWS-FLI1 expression: low (doxycycline-induced shRNA knockdown)
[17] = 0.025 µM, library screen: screen1, EWS-FLI1 expression: high (no doxycycline)
[18] = 0.025 µM, library screen: screen1, EWS-FLI1 expression: low (doxycycline-induced shRNA knockdown)
[19] = 0.25 µM, library screen: screen2, EWS-FLI1 expression: high (no doxycycline)
[20] = 0.25 µM, library screen: screen2, EWS-FLI1 expression: low (doxycycline-induced shRNA knockdown)
[21] = 2.5 µM, library screen: screen2, EWS-FLI1 expression: high (no doxycycline)
[22] = 2.5 µM, library screen: screen2, EWS-FLI1 expression: low (doxycycline-induced shRNA knockdown)
[23] = 25 µM, library screen: screen1, EWS-FLI1 expression: high (no doxycycline)
[24] = 25 µM, library screen: screen1, EWS-FLI1 expression: low (doxycycline-induced shRNA knockdown)

Measured: cell viability (log2)

CN1CC[C@H](c2c(O)cc(O)c3c(=O)cc(-c4ccccc4Cl)oc23)[C@H](O)C1
inactive: [2] -0.0654
active: [1] -0.182 | [3] -0.451 | [4] -0.231 | [5] -1.4 | [6] -1.66 | [7] -3.54 | [8] -2.88 | [9] -4.29 | [10] -4.28 | [11] -4.33 | [12] -4.3

CC(=O)OC1CC[C@@]2(C)C(CC[C@]3(C)C2CCC2C4CC(C)(C)CCC4(C(=O)O)CC[C@]23C)C1(C)C (stereo partly drawn)
inactive: [13] 0.0992 | [14] 0.055 | [15] 0.145 | [16] 0.119

CC(=O)Oc1cc(OC(C)=O)c2c(c1)OC(c1ccc(OC(C)=O)c(OC(C)=O)c1)C(OC(C)=O)C2 (stereo not drawn)
inactive: [13] 0.1 | [14] 0.0336 | [15] 0.18 | [16] 0.104

CC(C)(O)[C@@H]1Cc2cc3ccc(=O)oc3cc2O1
inactive: [13] 0.0301 | [14] -0.0352 | [15] 0.107 | [16] 0.0444

COc1ccccc1-c1cc(=O)c2cccc(OC)c2o1
inactive: [13] 0.00414 | [14] -0.0253 | [15] 0.211 | [16] 0.0664

COc1ccccc1-c1cc(=O)c2c(OC)cccc2o1
inactive: [13] 0.121 | [14] -0.0186 | [15] 0.129 | [16] 0.0665

COc1cccc(-c2cc(=O)c3ccccc3o2)c1N
active: [15] -0.37
0.278: [13]
inactive: [17] 0.268 | [18] -0.0228 | [14] -0.0268 | [19] 0.18 | [20] 0.11 | [16] 0.0789 | [21] 0.195 | [22] 0.139 | [23] -0.0514 | [24] 0.0727

Cc1cc(OC(=O)c2c(C)cc(OC(=O)c3c(C)cc(O)cc3O)cc2O)cc(O)c1C(=O)O
inactive: [13] 0.154 | [14] 0.153 | [15] 0.0106 | [16] 0.113

CC[n+]1c(-c2ccccc2)c2cc(N)ccc2c2ccc(N)cc21
inactive: [13] 0.0617 | [14] 0.0391 | [16] -0.0126
active: [15] -1.89

NCCNC(=O)Cc1ccc(NC(=O)Cc2ccc(Nc3ncnc4c3ncn4C3OC(CO)C(O)C3O)cc2)cc1 (stereo not drawn)
inactive: [19] 0.211 | [20] 0.142 | [21] 0.0909 | [22] 0.0423

O=C1/C(=C\c2ccccc2F)SC(=S)N1CN1CCOCC1
inactive: [13] 0.128 | [14] 0.0809 | [15] 0.107 | [16] -0.00103

CC(=O)NCCCCCC(=O)O
inactive: [13] 0.0566 | [14] 0.106 | [15] 0.0136 | [16] 0.0704

NCCCC(=O)O
inactive: [13] 0.0628 | [14] 0.0888 | [19] 0.148 | [20] 0.12 | [15] 0.21 | [16] 0.0413 | [21] 0.0279 | [22] 0.142

CCCCCCCC/C=C\CCCCCCCC(=O)O
inactive: [19] 0.0706 | [20] 0.117 | [21] 0.0994 | [22] 0.08

O=C(O)CCCCCCCC(=O)O
active: [19] -0.13
inactive: [13] 0.000753 | [14] 0.0938 | [20] 0.0952 | [15] 0.149 | [16] 0.152 | [21] 0.0755 | [22] 0.0904

NCCCCC(=O)O
inactive: [13] 0.172 | [14] 0.0951 | [20] 0.128 | [15] 0.237 | [16] 0.0298 | [21] 0.0908 | [22] 0.116
active: [19] -0.118

NCCCCCC(=O)O
inactive: [1] 0.214 | [2] 0.078 | [13] 0.0812 | [14] 0.00994 | [19] -0.00366 | [20] 0.09 | [3] 0.0847 | [4] 0.0858 | [5] 0.107 | [6] 0.0768 | [15] 0.144 | [16] 0.111 | [21] 0.0922 | [22] 0.111 | [7] 0.141 | [8] 0.0677 | [9] 0.085 | [10] 0.128 | [11] 0.0538 | [12] 0.145

COC(=O)[C@@H]1OC(=O)C2OC23[C@@]1(C)CCC1[C@]2(C)C(C[C@@H](O)[C@]13C)C(C)(C)[C@H](OC(C)=O)C[C@@H]2OC(C)=O (stereo partly drawn)
inactive: [13] 0.0653 | [14] 0.123 | [15] 0.0967 | [16] 0.0969

COCCN1C(=O)C(=Cc2c(Cl)cccc2Cl)SC1=S
inactive: [13] 0.153 | [14] 0.208 | [15] 0.122 | [16] 0.19

COc1c(C=O)c(O)cc2c1C(=O)c1ccccc1C2=O
inactive: [17] 0.0865 | [18] 0.0031 | [13] 0.118 | [14] -0.13 | [15] 0.0699 | [16] -0.209 | [23] 0.0121 | [24] -0.781

COc1cc(C)c2c(=O)c3c(O)cc(O)cc3oc2c1
inactive: [13] -0.0797 | [14] 0.0363 | [15] 0.0175 | [16] 0.108

CC(C)c1c(O)ccc2c1CCC1[C@@](C)(C=O)CCC[C@]21C (stereo partly drawn)
inactive: [13] 0.0641 | [14] 0.0754 | [15] 0.163 | [16] 0.289

CC1=C(C(=O)Nc2ccccc2Cl)C(c2ccc(O)cc2)NC(=S)N1 (stereo not drawn)
inactive: [13] 0.145 | [14] -0.0151 | [15] 0.191 | [16] -0.0985

CCN(CC)c1ccc(C2C(C(=O)OC)=C(C)NC(C)=C2C(=O)OC)cc1
inactive: [13] 0.121 | [14] 0.087 | [15] 0.202 | [16] 0.078

CC[C@H](CC[C@@H](C)[C@H]1CC[C@H]2[C@@H]3CC=C4C[C@@H](OC(C)=O)CC[C@]4(C)[C@H]3CC[C@]12C)C(C)C
inactive: [13] 0.121 | [14] 0.139 | [15] 0.109 | [16] 0.182

CCCCCCCCCCCCC(=O)N1CCCCC1CNC(=O)C(N)CCCCN (stereo not drawn)
inactive: [19] 0.125 | [20] 0.1 | [21] 0.117 | [22] 0.072

COc1ccc(CN2CCN(Cc3ccc(C)cc3)CC2)c(OC)c1OC
inactive: [13] 0.0669 | [14] 0.0696 | [15] 0.138 | [16] 0.00566

C=CCc1ccc(OC(=O)c2ccccc2)c(OC)c1
inactive: [13] 0.102 | [14] -0.0537 | [15] 0.111 | [16] 0.0334

C=CCc1ccc(O)c(OC)c1
inactive: [13] 0.0882 | [14] 0.124 | [15] 0.127 | [16] 0.12

N/C(=N\S(=O)(=O)Cc1ccccc1)Nc1nc2ccccc2o1
inactive: [13] 0.0883 | [14] 0.00923 | [15] 0.149 | [16] 0.031

COc1ccc2c(c1)CCC1=CC(=O)CCC12C (stereo not drawn)
inactive: [13] 0.119 | [14] 0.144 | [15] 0.0987 | [16] 0.126

OC[C@@H](O)[C@@H](O[C@@H]1O[C@H](CO)[C@@H](O)[C@H](O)[C@H]1O)[C@H](O)[C@@H](O)CO
inactive: [13] 0.117 | [14] 0.055 | [15] 0.143 | [16] 0.0198

NC(N)=NCCN1CCCCCCC1
inactive: [13] 0.086 | [14] 0.0896 | [15] 0.182 | [16] 0.105

[O-]n1ccccc1=S.[O-]n1ccccc1=S.[Zn+2]
inactive: [13] 0.17 | [14] 0.0708 | [16] 0.0604
active: [15] -0.205

O=C([O-])[O-].[Ca+2]
inactive: [19] 0.129 | [20] 0.105 | [21] 0.151 | [22] 0.0778

COc1ccc(CN2CCN(Cc3ccc(OC)c(OC)c3OC)CC2)cc1OC
inactive: [13] 0.061 | [14] 0.00924 | [15] 0.123 | [16] 0.0982

CC(C)N1C(=O)C(=C2C(=O)N(C)c3ccccc32)SC1=S
inactive: [13] 0.0638 | [14] 0.00946 | [15] 0.0618 | [16] 0.138

C[C@H]1C(=O)CC[C@@H]2[C@]1(C)CC[C@H]1[C@@]2(C)CC[C@@]2(C)[C@@H]3CC(C)(C)CC[C@]3(C)CC[C@]12C
inactive: [13] 0.031 | [14] 0.0462 | [15] 0.0143 | [16] 0.0816

O=c1c(O)c(-c2ccc(O)c(O)c2)oc2cc(O)cc(O)c12
active: [23] -1.43
inactive: [17] 0.22 | [18] 0.00571 | [13] 0.112 | [14] 0.018 | [19] 0.12 | [20] 0.0619 | [15] 0.108 | [16] 0.0969 | [21] 0.176 | [22] 0.00939 | [24] 0.0272

COc1cc(O)c2c(=O)c(O)c(-c3ccc(O)c(O)c3)oc2c1
inactive: [13] -0.00867 | [14] 0.0259 | [15] 0.0453 | [16] 0.0969

O=c1c(O)c(-c2cc(O)c(O)c(O)c2)oc2cc(O)cc(O)c12
inactive: [13] 0.0195 | [14] 0.156 | [19] 0.118 | [20] 0.093 | [15] 0.0517 | [16] 0.0582 | [21] 0.111 | [22] 0.0599

N#Cc1c2c(c(Nc3ccc(O)cc3)n3c1nc1ccccc13)CCC2
inactive: [13] 0.0182 | [14] 0.0391 | [15] 0.0659 | [16] 0.0482
